HT1080 IDH1KD tx = qHTS for induction of synthetic lethality in tumor cells producing 2HG: qHTS for the HT-1080-IDH1KD cell line; HT-1080 IDH1 knockdown viability, ATP luminescence, 48 h; Potency, µM (titrated, usually from 46.1 µM), for the others: top-dose activity, negative = toxicity, usual class: cytotoxic; 360,000 compounds, 2% hits; AID 686971, 2013;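 also: 0% = DMSO wells and -100% = cell-free medium wells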
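In this qHTS, HT-1080 cells depleted of IDH1 are exposed for 48 h at 37 °C to compound titrations. Toxicity is scored from CellTiter-Glo luminescence, with DMSO as full viability and medium alone as none.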
MCF10A rereplic = A quantitative high throughput screen for small molecules that induce DNA re-replication in MCF 10a normal breast cells | MCF 10A DNA re-replication, Hoechst nuclear intensity, 48 h | Potency, µM (top dose mostly 46.1 µM), for the others: at the highest dose activity, positive = re-replication, usual class: activators | 350,000 compounds, 2.9% hits; also: % of control where 0% means no effect; nearly all actives have a fitted effect of over 50% in size
SW480 rereplic = A quantitative high throughput screen for small molecules that induce DNA re-replication in SW480 colon adenocarcinoma cells; 340,000 compounds, 1.8% hits; SW480 DNA re-replication, Hoechst DNA content imaging, 48 h; AID 624297, 2012; Potency, µM (highest dose often 46.1 µM), for the others: at the top dose re-replication activation, hits mostly activators; also: % of control where 0% means no effect; nearly all actives have a fitted effect of over 55% in size
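250 cells/well; 23 nL cpd via pin tool; 48 hr, 37 C, 5% CO2; Hoechst 40 min; imager read of total nuclear intensity, ex 405/em 500-530 nm.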
KB-3-1 tox = qHTS assay for MDR1-selective chemotherapeutics: Primary screen using the parental adenocarcinoma cell KB-3-1; KB-3-1 viability, CellTiter-Glo ATP luminescence, 72 h; Potency, µM (titrated, usually from 46.1 µM), hits mostly cytotoxic; 400,000 compounds, 1.4% hits; also: % is scaled to controls: 0 for no effect and ±100 for the full control effect; nearly all actives have a fitted effect of over 60% in size
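Viability of parental KB-3-1 cells, measured by CellTiter-Glo luminescence, followed a 72 h incubation at 37 °C with pinned compounds in phenol-red-free DMEM containing 10% FBS.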
KB-V1 MDR tox = qHTS assay for MDR1-selective chemotherapeutics: Primary screen using the drug-selected MDR subline cells KB-V1; KB-V1 MDR cells viability, CellTiter-Glo, 72 h; Potency, µM (series often up to 46.1 µM), most hits filed as cytotoxic; 400,000 compounds, 3.4% hits; AID 1347076, 2019; also: % is scaled to controls: 0 for no effect and ±100 for the full control effect; nearly all actives have a fitted effect of over 60% in size
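qHTS viability screen in drug-selected KB-V1 MDR cells: 72 h compound treatment at 37 degrees C, ATP luminescence end point.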
HT1080-NT tox = qHTS for induction of synthetic lethality in tumor cells producing 2HG: qHTS for the HT-1080-NT fibrosarcoma cell line; HT-1080-NT fibrosarcoma viability, CellTiter-Glo ATP luminescence, 48 h; Potency, µM (top dose mostly 46.1 µM), inactives show at the highest dose activity, negative = less viability, most hits filed as cytotoxic; 360,000 compounds, 1.6% hits; AID 686970, 2013;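 also: NT is the 2HG producing partner of a matched IDH1 knockdown line; 0% = DMSO-treated cells and -100% = media-only wells without cells; nearly all actives have a fitted effect of over 55% in size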
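Compounds were tested in concentration-response format on HT-1080-NT cells for 48 hours at 37 degrees C. Cell viability came from CellTiter-Glo luminescence; curves were classified by r2, response magnitude and activity.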
Starred values were filed as active, the others as inactive; i = inactive; ? = inconclusive; / = no result shown; [ ] = another dose, or the depositor's remark. The list is not random: actives were taken first. Their share in the collection is about 7.9%. Calls follow the shape of the dose curve; as a rule, active = well fitted curve in the direction sought with a large enough effect; inconclusive = small, poorly fitted or top-dose-only effect, or another doubt; inactive = no such curve, though single readings can be large; an effect the other way counts as inactive or inconclusive. Potency is read from the fitted curve at half-maximal effect.

SMILES	HT1080 IDH1KD tx	MCF10A rereplic	SW480 rereplic	KB-3-1 tox	KB-V1 MDR tox	HT1080-NT tox
CCN1C(=O)/C(=C\c2nc3ccccc3c(=O)n2CC)c2ccccc21	-25%	1%	8%	i	i	-16%
Cc1sc2nc(SCC(=O)C(C)(C)C)n(Cc3ccco3)c(=O)c2c1C	6.3µM*	5.8µM*	5.8µM*	?	2.6µM*	7.1µM*
COc1ccc(Cl)cc1Nc1nc(Cl)nc(NCCO)n1	-1%	/	/	i	i	-1%
Cn1c(C(=O)Nc2ccc3c(c2)OCCO3)cc2sccc21	-20%	-1%	9%	i	15µM*	-15%
CCC1CCCCN1CCCNC(=O)c1ccc2c(c1)N(Cc1ccc(Cl)cc1)C(=O)c1ccccc1S2(=O)=O (stereo unspecified)	/	/	/	i	i	/
O=C(NCC(c1cccs1)N1CCOCC1)c1ccc(Br)o1 (stereo unspecified)	16µM*	?	8.2µM*	?	?	?
NC(=O)c1ccc(NS(=O)(=O)c2ccc(Br)s2)cc1	0%	-1%	5%	i	i	2%
CC(=O)n1c(=O)c2ccccc2c(=O)n1-c1ccccc1	20%	-15%	-4%	i	i	14%
CC1Cc2ccccc2N1C(=O)c1cc2c(=O)n3ccccc3nc2n1C (stereo unspecified)	11%	?	14%	?	5.8µM*	-18%
Cc1cc(C)cc(OC(C)C(=O)Nc2nonc2-c2ccc(Br)cc2)c1 (stereo unspecified)	/	/	/	i	i	/
O=C(c1cccn(Cc2ccc(Cl)c(Cl)c2)c1=O)N1CCOCC1	0%	3%	-3%	?	?	-2%
O=C(CCc1nc2ccccc2c(=O)[nH]1)Nc1cccc(S(=O)(=O)N2CCOCC2)c1	-1%	-2%	-311%	?	?	-2%
O=C(COC(=O)/C=C/c1ccco1)Nc1cc(S(=O)(=O)N2CCOCC2)ccc1Cl	-3%	?	?	i	?	-7%
CCOC(=O)CC(NC(=O)N1CCC(CN2CCC(C)CC2)CC1)c1ccccc1 (stereo unspecified)	/	/	/	i	i	/
COc1ccc(Cc2c(-c3cccc(Cl)c3)nc3c(C)cc(Br)cn23)c(C)c1	23µM*	/	/	?	i	21µM*
Cc1cc(NC(=O)c2ccc3nc(-c4ccccc4)c(-c4ccccc4)nc3c2)no1	-6%	9.2µM*	?	i	?	-8%
CC(=O)Nc1ccc(OC(=O)c2ccc(Cl)cc2)cc1	10%	-2%	0%	i	i	-10%
Cc1cc(O)c(C(c2ccccc2)N2CCN(c3ccc(F)cc3)CC2)c(=O)n1Cc1ccco1 (stereo unspecified)	/	/	/	i	i	/
COc1ccc(-c2csc(N(CCCN(C)C)C(=O)c3cccs3)n2)cc1	11µM*	14%	16%	i	7.3µM*	13µM*
CCn1c2ccccc2c2nc3cc(C(=O)O)ccc3nc21	?	?	-20%	i	?	?
Oc1ccc2ccccc2c1-c1sc(Nc2ccccc2)n[n+]1-c1ccc(F)cc1	-14%	6%	-4%	i	i	0%
OCC(CO)(CO)N=Cc1c(O)ccc2ccccc12	?	8.2µM*	0%	i	?	?
Clc1cccc(-c2cc3nc4c(c(N5CCOCC5)n3n2)CCCC4)c1	-30%	0%	-4%	i	i	-16%
O=C(CCc1nc2ccccc2s1)N1CCN(S(=O)(=O)c2cccs2)CC1	6%	6%	10%	i	i	3%
O=c1[nH]c2ccc(Cl)cc2c(-c2ccccc2)c1SC(=S)N1CCOCC1	?	?	1%	i	i	16µM*
SMILES	HT1080 IDH1KD tx	MCF10A rereplic	SW480 rereplic	KB-3-1 tox	KB-V1 MDR tox	HT1080-NT tox
O=C(NCc1cc(F)ccc1F)C1CCC(=O)N(C2CCCCCC2)C1 (stereo unspecified)	-1%	3%	-14%	i	i	-7%
Cc1ccc(S(=O)(=O)N2CCN(CC(=O)Nc3ccc4c(c3)CCC4)CC2)cc1C	11%	7%	-3%	?	2.9µM*	4%
O=C(CCl)Nc1ccc(S(=O)(=O)NC2=NCCCCC2)cc1	18µM*	21µM*	?	15µM*	16µM*	?
Cc1ccc(S(=O)(=O)N2CCCN(c3nc4cc(C)ccc4cc3C#N)CC2)cc1	-3%	?	-3%	i	?	16%
COc1ccc(-c2ccc(F)cc2)cc1[C@H]1[C@H]2C=CC[C@@H](C)[C@@H]2C(=O)N1Cc1ccccc1	?	21µM*	-7%[9.22 µM]	?	?	?
CCOC(=O)N1CCN(C(=O)c2ccc3c(c2)N=C(C)c2cc(Cl)ccc2S3)CC1	2%	2%	-30%	?	i	25%
COc1ccc(OC)c(/C(O)=C/C(=O)C(=O)Nc2ccccc2OC)c1	1%	6%	-15%	i	9.2µM*	4%
CCCCN(CCCNC(=O)c1cc(Nc2ccc(OC)c(OC)c2)nc2ccccc12)Cc1ccccc1	/	/	/	?	i	/
Cc1ccc(C(=O)CSc2nnc(COc3ccc(C#N)cc3)n2-c2ccccc2)cc1	-29%	9%	-1%	i	i	-24%
CCCC(=O)N(C1CC(C)C(C#N)(C#N)C1(C#N)C#N)N(C)C (stereo unspecified)	?	2.9µM*	4.6µM*	i	i	?
COc1c(Cl)cc(C(=O)Nc2cccc(-c3nc4ccccc4[nH]3)c2)cc1Cl	/	/	/	?	21µM*	/
N#CC1(NC(=O)COC(=O)/C=C/c2ccc3ccccc3n2)CCCCC1	-1%	54%	4%	i	i	-15%
CCN1CCN(c2ccc(S(=O)(=O)N3CCCCC3)cc2NC(=O)c2ccc([N+](=O)[O-])o2)CC1	2%	?	7.3µM*	?	?	-1%
CCOc1ccccc1C(=O)N1CCc2cc(OC)c(OC)cc2C1COc1ccc2c(C)cc(=O)oc2c1 (stereo unspecified)	/	/	/	i	i	/

Screening results deposited in PubChem by National Center for Advancing Translational Sciences (NCATS).
